Test results taken from the supplement of paper PMC11732987, “Enantioselective OTUD7B fragment discovery through chemoproteomics screening and high-throughput optimisation” (Communications Chemistry, 2025).

Key:
Assay in all cases: log2 ratio of Biotin-Ahx-Ub-VS probe labelling (fragment/DMSO); higher = less target engagement (more negative = stronger competition), active = hit call of the paper (q ≤ 0.05, log2 ratio ≤ -1)
Settings in all cases: compound concentration: 200 uM; treatment time: 3 h
USP34 = USP34 (UniProt Q70CQ2)
Summary of the method: (§1)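 Global-median-normalised Spectronaut label-free quantities were compared by unpaired t-test, and values are average log2 ratios of fragment over vehicle. Only proteins with ≥2 unique peptides were used. HEK293T lysate (495 µg per sample) was treated in triplicate with fragment at 200 µM or vehicle for 3 h and then with Biotin-Ahx-Ub-VS at 0.5 µM final for 1 h. Labelled DUBs were then NeutrAvidin-enriched, digested with LysC and trypsin, and run by diaPASEF LC-MS/MS.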

USP36 = target: T1, USP36 (UniProt Q9P275)
T1 sequence (whole entry): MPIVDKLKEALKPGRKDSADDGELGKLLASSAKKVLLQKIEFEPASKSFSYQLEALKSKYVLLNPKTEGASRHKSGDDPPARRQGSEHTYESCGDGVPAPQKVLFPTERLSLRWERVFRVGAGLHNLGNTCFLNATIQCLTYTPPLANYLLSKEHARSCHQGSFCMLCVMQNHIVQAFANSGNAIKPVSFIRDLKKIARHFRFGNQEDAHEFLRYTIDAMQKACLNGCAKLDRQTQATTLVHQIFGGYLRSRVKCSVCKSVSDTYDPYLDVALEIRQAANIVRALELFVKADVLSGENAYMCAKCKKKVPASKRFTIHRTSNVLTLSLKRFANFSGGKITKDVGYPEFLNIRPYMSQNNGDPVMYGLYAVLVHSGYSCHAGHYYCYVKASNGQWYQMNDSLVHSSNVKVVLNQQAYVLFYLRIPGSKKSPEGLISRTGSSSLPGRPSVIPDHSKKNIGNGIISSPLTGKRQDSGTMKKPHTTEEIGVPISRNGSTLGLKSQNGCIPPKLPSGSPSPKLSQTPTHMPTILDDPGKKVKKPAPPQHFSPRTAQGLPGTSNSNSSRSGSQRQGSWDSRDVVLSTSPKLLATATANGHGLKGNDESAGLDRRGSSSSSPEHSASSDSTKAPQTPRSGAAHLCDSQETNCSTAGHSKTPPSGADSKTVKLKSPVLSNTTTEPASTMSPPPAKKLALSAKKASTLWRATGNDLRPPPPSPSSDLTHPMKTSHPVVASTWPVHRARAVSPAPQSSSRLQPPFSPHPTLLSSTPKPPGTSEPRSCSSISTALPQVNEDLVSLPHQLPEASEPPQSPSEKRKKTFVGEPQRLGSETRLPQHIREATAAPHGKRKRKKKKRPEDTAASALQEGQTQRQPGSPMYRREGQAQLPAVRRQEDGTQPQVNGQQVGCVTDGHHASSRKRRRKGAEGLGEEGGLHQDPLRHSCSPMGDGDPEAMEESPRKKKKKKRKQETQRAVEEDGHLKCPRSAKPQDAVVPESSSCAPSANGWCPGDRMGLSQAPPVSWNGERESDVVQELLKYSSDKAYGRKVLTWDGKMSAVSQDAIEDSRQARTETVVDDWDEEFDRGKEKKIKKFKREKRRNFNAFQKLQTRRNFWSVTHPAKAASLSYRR
Summary of the method: as §1

USP38 = target: T2, USP38 (UniProt Q8NB14)
T2 sequence (whole entry): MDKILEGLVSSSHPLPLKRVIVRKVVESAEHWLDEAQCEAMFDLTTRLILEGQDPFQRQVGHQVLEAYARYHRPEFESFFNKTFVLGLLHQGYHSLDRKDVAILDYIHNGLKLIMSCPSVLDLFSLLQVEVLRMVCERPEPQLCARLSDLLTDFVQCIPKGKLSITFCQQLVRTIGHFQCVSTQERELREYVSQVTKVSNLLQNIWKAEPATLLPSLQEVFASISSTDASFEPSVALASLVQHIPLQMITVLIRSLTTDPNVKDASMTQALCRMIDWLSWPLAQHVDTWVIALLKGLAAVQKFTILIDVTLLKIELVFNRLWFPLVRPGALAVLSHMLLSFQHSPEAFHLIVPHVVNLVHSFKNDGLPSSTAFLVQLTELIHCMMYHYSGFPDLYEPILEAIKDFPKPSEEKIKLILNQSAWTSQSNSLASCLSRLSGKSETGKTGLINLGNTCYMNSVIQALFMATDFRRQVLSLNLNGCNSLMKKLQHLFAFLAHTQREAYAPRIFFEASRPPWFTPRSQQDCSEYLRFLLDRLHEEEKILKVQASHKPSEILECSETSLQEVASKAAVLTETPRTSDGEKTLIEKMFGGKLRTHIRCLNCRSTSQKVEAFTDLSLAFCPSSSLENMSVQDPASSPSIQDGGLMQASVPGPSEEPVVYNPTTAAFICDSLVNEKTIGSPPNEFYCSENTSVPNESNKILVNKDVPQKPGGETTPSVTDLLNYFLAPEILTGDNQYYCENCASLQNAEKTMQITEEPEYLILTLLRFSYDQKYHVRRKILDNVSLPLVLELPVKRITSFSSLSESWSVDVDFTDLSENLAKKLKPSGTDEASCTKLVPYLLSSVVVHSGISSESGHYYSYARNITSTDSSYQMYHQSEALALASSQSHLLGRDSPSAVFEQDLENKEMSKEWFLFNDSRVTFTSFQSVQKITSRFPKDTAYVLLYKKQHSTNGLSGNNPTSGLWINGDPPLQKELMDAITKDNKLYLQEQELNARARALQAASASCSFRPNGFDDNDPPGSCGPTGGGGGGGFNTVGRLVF
Summary of the method: as §1

USP39 = target: T3, USP39 (UniProt Q53GS9)
T3 sequence (whole entry): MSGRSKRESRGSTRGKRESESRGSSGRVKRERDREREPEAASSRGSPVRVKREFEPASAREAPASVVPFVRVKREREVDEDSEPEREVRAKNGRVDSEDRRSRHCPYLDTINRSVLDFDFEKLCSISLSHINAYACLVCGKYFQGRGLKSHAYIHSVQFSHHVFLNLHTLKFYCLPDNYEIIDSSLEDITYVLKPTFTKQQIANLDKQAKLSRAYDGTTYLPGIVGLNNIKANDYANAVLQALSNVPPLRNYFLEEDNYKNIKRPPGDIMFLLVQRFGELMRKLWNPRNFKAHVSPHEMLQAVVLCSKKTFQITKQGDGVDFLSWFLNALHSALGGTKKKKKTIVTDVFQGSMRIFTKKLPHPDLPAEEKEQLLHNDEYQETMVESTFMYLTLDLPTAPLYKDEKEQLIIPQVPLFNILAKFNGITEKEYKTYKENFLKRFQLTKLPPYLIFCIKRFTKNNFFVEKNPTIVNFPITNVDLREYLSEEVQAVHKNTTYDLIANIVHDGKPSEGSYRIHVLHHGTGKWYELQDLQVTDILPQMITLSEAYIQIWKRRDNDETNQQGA
Summary of the method: as §1

USP4 = target: T4, USP4 (UniProt Q13107)
T4 sequence (whole entry): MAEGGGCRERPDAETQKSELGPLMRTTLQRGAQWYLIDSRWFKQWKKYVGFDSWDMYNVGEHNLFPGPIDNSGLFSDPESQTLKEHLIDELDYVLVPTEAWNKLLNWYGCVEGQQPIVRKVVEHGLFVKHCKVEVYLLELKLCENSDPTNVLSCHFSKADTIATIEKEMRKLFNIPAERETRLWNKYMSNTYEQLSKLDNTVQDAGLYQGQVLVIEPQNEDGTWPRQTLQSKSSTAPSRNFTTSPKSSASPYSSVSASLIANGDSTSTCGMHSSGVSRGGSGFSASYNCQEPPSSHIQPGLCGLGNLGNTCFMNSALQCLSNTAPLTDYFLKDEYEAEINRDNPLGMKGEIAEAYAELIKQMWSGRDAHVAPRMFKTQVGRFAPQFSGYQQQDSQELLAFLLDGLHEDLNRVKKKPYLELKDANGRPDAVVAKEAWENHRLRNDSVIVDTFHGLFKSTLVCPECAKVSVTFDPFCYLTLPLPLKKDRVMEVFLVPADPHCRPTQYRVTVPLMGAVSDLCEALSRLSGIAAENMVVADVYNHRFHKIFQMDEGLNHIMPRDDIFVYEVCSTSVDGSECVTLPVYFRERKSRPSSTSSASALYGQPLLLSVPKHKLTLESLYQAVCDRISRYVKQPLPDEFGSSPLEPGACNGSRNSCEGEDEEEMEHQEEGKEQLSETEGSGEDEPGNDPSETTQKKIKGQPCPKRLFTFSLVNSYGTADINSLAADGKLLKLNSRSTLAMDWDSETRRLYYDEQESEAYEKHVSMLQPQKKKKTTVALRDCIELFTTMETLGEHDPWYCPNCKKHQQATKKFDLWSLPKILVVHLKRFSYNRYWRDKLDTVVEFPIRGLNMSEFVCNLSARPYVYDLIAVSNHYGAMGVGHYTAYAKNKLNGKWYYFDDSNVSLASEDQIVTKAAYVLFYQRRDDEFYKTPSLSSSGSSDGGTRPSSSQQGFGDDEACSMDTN
Summary of the method: as §1

Measured: log2 ratio of Biotin-Ahx-Ub-VS probe labelling

Sequence of USP34 (Q70CQ2 whole entry, the tested form may be a part): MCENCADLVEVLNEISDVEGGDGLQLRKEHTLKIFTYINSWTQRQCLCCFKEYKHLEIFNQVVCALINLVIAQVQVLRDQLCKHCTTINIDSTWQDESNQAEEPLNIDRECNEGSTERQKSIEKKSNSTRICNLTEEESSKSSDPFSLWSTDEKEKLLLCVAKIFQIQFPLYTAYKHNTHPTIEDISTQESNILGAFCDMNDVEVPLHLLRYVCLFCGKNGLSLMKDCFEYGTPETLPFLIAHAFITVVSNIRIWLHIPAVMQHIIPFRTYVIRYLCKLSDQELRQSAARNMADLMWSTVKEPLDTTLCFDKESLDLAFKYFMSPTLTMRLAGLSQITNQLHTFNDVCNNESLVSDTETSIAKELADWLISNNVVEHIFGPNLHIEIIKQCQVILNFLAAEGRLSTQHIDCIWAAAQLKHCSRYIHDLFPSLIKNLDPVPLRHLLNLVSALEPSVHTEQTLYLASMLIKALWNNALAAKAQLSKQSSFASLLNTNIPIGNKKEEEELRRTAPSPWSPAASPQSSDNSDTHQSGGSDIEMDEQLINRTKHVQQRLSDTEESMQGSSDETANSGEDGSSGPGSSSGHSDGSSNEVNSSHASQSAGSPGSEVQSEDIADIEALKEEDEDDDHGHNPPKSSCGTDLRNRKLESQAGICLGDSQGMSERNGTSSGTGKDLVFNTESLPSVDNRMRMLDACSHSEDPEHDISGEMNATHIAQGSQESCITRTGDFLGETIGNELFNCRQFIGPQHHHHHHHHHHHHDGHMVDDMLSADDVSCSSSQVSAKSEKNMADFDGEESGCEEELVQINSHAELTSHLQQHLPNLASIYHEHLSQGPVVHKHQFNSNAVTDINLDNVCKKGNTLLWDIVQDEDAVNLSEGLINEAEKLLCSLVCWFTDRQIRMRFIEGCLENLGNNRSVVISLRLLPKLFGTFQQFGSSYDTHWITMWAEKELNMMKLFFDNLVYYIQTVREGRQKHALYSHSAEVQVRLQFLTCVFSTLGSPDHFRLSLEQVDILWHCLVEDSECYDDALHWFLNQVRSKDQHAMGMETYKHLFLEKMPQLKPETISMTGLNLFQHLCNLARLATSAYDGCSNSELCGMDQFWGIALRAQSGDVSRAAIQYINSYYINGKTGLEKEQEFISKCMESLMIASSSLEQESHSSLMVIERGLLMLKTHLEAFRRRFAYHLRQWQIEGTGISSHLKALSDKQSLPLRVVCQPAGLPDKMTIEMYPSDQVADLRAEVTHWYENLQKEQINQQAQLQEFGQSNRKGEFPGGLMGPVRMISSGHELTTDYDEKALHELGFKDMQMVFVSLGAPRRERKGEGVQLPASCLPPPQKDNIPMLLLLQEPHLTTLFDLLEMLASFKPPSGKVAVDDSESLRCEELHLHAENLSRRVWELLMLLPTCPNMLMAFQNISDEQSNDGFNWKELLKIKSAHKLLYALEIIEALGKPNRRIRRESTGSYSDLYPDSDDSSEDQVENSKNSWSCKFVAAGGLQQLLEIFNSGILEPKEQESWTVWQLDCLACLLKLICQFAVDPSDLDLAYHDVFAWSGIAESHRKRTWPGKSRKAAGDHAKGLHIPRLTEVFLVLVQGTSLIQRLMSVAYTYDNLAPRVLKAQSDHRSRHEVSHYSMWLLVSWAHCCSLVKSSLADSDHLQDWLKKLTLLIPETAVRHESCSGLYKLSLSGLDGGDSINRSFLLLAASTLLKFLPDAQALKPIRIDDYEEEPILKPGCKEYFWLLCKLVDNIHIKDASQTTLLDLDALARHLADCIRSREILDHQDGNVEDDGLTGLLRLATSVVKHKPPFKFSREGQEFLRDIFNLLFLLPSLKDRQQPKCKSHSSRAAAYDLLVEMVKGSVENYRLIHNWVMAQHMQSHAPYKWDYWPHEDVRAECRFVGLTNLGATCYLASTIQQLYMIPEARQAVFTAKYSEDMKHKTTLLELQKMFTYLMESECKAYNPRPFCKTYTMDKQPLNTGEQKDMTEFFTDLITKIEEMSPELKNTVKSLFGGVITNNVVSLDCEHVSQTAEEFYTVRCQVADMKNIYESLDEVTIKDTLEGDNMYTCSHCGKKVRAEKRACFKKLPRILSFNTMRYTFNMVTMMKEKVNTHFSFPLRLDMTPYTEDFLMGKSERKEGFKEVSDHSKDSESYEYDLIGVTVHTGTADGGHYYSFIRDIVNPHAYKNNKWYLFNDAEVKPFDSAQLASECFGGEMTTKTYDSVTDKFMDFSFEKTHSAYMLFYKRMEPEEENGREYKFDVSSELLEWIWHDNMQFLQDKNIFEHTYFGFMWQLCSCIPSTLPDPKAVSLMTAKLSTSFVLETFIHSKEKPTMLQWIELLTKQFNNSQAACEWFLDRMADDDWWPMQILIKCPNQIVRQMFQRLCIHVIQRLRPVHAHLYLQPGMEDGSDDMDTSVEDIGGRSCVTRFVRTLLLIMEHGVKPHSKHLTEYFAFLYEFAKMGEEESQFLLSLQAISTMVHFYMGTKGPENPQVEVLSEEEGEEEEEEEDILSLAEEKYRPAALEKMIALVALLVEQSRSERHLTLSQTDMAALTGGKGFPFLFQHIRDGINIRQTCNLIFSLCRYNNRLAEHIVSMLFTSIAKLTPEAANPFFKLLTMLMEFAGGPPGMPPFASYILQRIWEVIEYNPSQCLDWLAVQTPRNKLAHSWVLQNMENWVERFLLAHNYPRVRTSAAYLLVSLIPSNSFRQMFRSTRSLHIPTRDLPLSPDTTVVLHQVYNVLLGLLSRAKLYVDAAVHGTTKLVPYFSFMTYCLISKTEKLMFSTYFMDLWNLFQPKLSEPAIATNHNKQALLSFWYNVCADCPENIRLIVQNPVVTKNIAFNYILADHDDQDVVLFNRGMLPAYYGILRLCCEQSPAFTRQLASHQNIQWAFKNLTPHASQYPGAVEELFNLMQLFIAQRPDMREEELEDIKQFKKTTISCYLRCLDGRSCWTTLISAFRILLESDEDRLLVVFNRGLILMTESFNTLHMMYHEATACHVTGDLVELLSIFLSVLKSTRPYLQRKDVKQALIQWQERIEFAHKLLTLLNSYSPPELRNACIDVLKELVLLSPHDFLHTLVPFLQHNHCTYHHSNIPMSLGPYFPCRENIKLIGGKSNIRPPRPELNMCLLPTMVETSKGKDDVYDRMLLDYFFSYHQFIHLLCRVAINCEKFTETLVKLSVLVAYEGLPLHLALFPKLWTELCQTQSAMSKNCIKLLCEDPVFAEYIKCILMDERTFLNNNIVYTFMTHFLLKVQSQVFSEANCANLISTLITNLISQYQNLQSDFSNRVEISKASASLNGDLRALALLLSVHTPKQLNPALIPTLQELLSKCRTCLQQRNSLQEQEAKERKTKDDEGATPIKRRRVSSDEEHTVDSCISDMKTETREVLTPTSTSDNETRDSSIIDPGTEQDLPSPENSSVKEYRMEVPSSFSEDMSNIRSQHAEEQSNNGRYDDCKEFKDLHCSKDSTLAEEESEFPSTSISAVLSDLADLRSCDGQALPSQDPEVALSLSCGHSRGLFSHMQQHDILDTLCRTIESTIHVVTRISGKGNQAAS

COCC1C=CCCN1C(=O)CCl (stereo not given)
inactive: USP34 -0.0902 | USP36 -0.00282 | USP38 -0.157 | USP39 -0.196 | USP4 -0.211
